Measured values published in PubChem BioAssay (EPA / NIEHS).
Calls of active or inactive are those of the source. The calls were made as follows: active = hit-call score of the fitted dose curve at least 0.9, where 1 is the maximum; inactive = score below 0.9.

Assays:
[1] = APR_HepG2_CellCycleArrest_24hr: Apredica 24-hour HepG2 Assay for Cell Cycle Arrest (AID 2282905); settings: imaging, actives raise or lower the signal;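 also: cell cycle arrest scored as ratio of 2N to 4N nuclear DNA content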
Outline: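 HepG2 cells were exposed to compounds at 0.39–200 uM (ten concentrations, duplicate) in 0.5% v/v DMSO for 24 hr. After formaldehyde fixation and Triton permeabilization, Hoechst 33342-stained nuclei were imaged at 20x; DNA content was quantified, with bidirectional fitting against DMSO.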

[2] = APR_HepG2_NuclearSize_24hr: Apredica 24-hour HepG2 Assay for Nuclear Size (AID 2282907); settings: high-content imaging, actives raise or lower the signal
Outline: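 HepG2 human liver cells were exposed for 24 hr to compounds at 0.39–200 uM (ten concentrations, duplicate) in 0.5% v/v DMSO. They were then formaldehyde-fixed, Triton-permeabilized and Hoechst 33342-stained, and nuclear diameter was imaged at 20x. Bidirectional fits were made against DMSO.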

[3] = APR_HepG2_CellLoss_24hr: Apredica 24-hour HepG2 Assay for Cell Loss (AID 2282908); settings: high-content imaging;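 as to AC50: fit in both directions so a hit may be cell loss or gain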
Outline: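 Compounds were tested at 0.39–200 uM in duplicate with 0.5% v/v DMSO final. Cells were then fixed in 3.7% formaldehyde, Hoechst 33342 nuclei were imaged at 20x by HCS, and cell number was fitted bidirectionally against DMSO.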

[4] = APR_HepG2_MicrotubuleCSK_24hr: Apredica 24-hour HepG2 Assay for Microtubule CSK Stabilty (AID 2282909); settings: HepG2 microtubule cytoskeleton imaging, actives raise or lower the signal
Outline: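 HepG2 cells exposed 24 h to compounds at 0.39–200 uM (duplicate, 0.5% v/v DMSO final), then fixed, permeabilized and immunostained for alpha-tubulin with Hoechst 33342. Cytoskeleton imaged at 20x; bidirectional fit versus DMSO baseline.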

[5] = APR_HepG2_MitoticArrest_24hr: Apredica 24-hour HepG2 Assay for Mitotic Arrest (AID 2282910); settings: high-content imaging, actives raise or lower the signal
Outline: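 HepG2 human liver cells were exposed to compounds at 0.39–200 uM (10 concentrations, duplicate) in 0.5% v/v DMSO for 24 hr, then fixed and immunostained for phospho-histone H3 with Hoechst 33342. Mitotic arrest came from HCS fluorescent imaging, fitted bidirectionally against DMSO.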

[6] = APR_HepG2_MitoMembPot_24hr: Apredica 24-hour HepG2 Assay for Mitochondrial Membrane Potential (AID 2282911); settings: imaging, actives raise or lower the signal
Outline: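 Mitochondrial dye uptake (MitoTracker Red CMXRos, 250 nM, 30 min pre-fixation) in HepG2 after 24 hr compound exposure, 0.39–200 uM; ArrayScan images at 20x, activity fitted in both directions relative to DMSO.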

[7] = APR_HepG2_MitoMass_24hr: Apredica 24-hour HepG2 Assay for Mitochondrial Mass (AID 2282912); settings: high-content imaging, actives raise or lower the signal
Outline: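 Human HepG2 liver cells were exposed for 24 hr to compounds at 0.39–200 uM (duplicates, 0.5% v/v DMSO final). They were stained live with 250 nM MitoTracker Red CMXRos for 30 min, fixed in 3.7% formaldehyde, and imaged by HCS fluorescence; signals were fitted bidirectionally against DMSO.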

[8] = APR_HepG2_p53Act_24hr: Apredica 24-hour HepG2 Assay for p53 Activation (AID 2282913); settings: high-content imaging, actives raise or lower the signal;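 also: p53 protein immunofluorescence averaged per cell in HepG2 with Hoechst nuclei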
Outline: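 Following 24 hr dosing of HepG2 at 0.39–200 uM, the cells undergo formaldehyde fixation, Triton permeabilization and multiplexed antibody labeling that includes p53 (Cy5). Signal from the imaging is referenced to DMSO solvent controls.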

[9] = APR_HepG2_CellCycleArrest_72hr: Apredica 72-hour HepG2 Assay for Cell Cycle Arrest (AID 2282914); settings: high-content imaging, actives raise or lower the signal
Outline: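 Using multiplexed high-content imaging, HepG2 nuclei stained with Hoechst 33342 (2 ug/mL) were analysed for DNA content after fixation and permeabilization. Treatment lasted 72 hr across 0.39–200 uM in duplicate with final DMSO 0.5% v/v; DMSO served as negative control.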

Measured: AC50

CC(=O)OCCC(C)C
inactive: all assays above

CC1(C)C(=O)N(Br)C(=O)N1Br
inactive: all assays above

O=C(O)CC(O)C(=O)O (configuration not stated)
inactive: all assays above

Fc1ccccc1[C@@H](F)COC1CCC(Nc2ncnc3[nH]ncc23)CC1 (some centres not stated)
active: [1] 62.3 µM | [3] 52.4 µM | [4] 78.4 µM | [9] 50.1 µM
inactive: all other assays above

CCCCC(CC)COC(=O)c1ccc(C(=O)OCC(CC)CCCC)cc1 (configuration not stated)
active: [9] 32.4 µM
inactive: all other assays above

Cc1ccc(N)cc1O
active: [6] 0.917 µM
inactive: all other assays above

CC(C)CCCCCCOC(=O)c1ccc(C(=O)OCCCCCCC(C)C)c(C(=O)OCCCCCCC(C)C)c1
inactive: all assays above

CCCN(C1CCN(C(=O)C2CCNCC2)CC1)[C@@H]1CCc2ccc(OC)cc2C1
active: [3] 100 µM | [5] 67.5 µM | [7] 100 µM
inactive: all other assays above

O=C(O)c1cccc(Oc2ccccc2)c1
inactive: all assays above

COC(=O)CC(=O)OC
inactive: all assays above

CN(C)c1ccc(N=NS(=O)(=O)O)cc1
active: [1] 86.9 µM | [9] 54.3 µM
inactive: all other assays above

CC(C)=CCCC(C)CCO (configuration not stated)
active: [9] 0.0388 µM
inactive: all other assays above

O=P(OC(CCl)CCl)(OC(CCl)CCl)OC(CCl)CCl
active: [2] 48 µM | [3] 55.6 µM | [5] 44.9 µM | [7] 49.4 µM | [9] 49.1 µM
inactive: [1] | [4] | [6] | [8]

Clc1nc(Cl)c(Cl)c(Cl)c1Cl
active: [1] 40 µM | [3] 45 µM | [5] 77.3 µM | [7] 102 µM | [8] 38.6 µM | [9] 20 µM
inactive: [2] | [4] | [6]

O=C1CCC(N2C(=O)c3ccccc3C2=O)C(=O)N1 (configuration not stated)
inactive: all assays above

O=C(CCCCCCCCc1cccnc1)N1CCC(C=C(c2ccccc2)c2ccccc2)CC1
inactive: all assays above

CC(C)=CCCC(C)=CC=O
inactive: all assays above

Cn1c(=O)c2c(ncn2C)n(C)c1=O
inactive: all assays above

CC[C@H]1CC[C@H](NCc2cc3c(cc2OC)[C@H]2C[C@H]2C(=O)N3C)[C@H](c2ccccc2)N1
inactive: all assays above

CCOc1cccc(-n2cc(C(=O)N3CCN(c4cc(C(=O)O)c5ccccc5c4)CC3)nc2-c2ccc(C)cc2)c1
active: [1] 97.5 µM | [3] 88.3 µM | [4] 101 µM | [5] 97.5 µM | [7] 104 µM | [8] 99.3 µM | [9] 96 µM
inactive: [2] | [6]

CCC(C)(C)C(=O)O[C@H]1C[C@@H](C)C=C2C=C[C@H](C)[C@H](CC[C@@H]3C[C@@H](O)CC(=O)O3)[C@H]21
inactive: [2] | [4] | [9]
active: [1] 2.85 µM | [3] 123 µM | [5] 2.96 µM | [6] 105 µM | [7] 3.97 µM | [8] 89.3 µM

O=C(O)c1cc(N=Nc2ccc(S(=O)(=O)Nc3ccccn3)cc2)ccc1O
active: [6] 95.9 µM
inactive: all other assays above

O=C(O)c1cccc(N(Cc2cccnc2)c2ccc(OC(F)F)c(OC(F)F)c2)c1
inactive: [1] | [2] | [4] | [9]
active: [3] 43.6 µM | [5] 10.4 µM | [6] 0.0349 µM | [7] 13.3 µM | [8] 5.63 µM
